Source: PMC11006913
Residue numbers refer to the chain shown, from its start.

Columns and labels:
Test in all cases: PBM; 200 nM protein, PBS
Details in all cases: dsDNA, one strand shown
[1] = molecular target: T1, SIX6 (Homo sapiens, UniProt O95475 114-200, L167I)
T1 sequence: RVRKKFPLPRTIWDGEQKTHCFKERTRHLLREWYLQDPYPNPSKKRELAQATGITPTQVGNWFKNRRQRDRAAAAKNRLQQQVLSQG

[2] = molecular target: T2, SIX6 (Homo sapiens, UniProt O95475 114-200, L143V)
T2 sequence: T1 sequence with L30V, I54L

[3] = molecular target: T3, SIX6 (Homo sapiens, UniProt O95475 114-200, H141N)
T3 sequence: T1 sequence with H28N, I54L

[4] = molecular target: T4, SIX6 (Homo sapiens, UniProt O95475 114-200, T165P)
T4 sequence: T1 sequence with T52P, I54L

[5] = molecular target: T5, SIX6 (Homo sapiens, UniProt O95475 114-200, T165G)
T5 sequence: T1 sequence with T52G, I54L

[6] = molecular target: T6, SIX6 (Homo sapiens, UniProt O95475 114-200, T139Q)
T6 sequence: T1 sequence with T26Q, I54L

[7] = molecular target: T7, SIX6 (Homo sapiens, UniProt O95475 114-200)
T7 sequence: T1 sequence with I54L

[8] = molecular target: T8, SIX6 (Homo sapiens, UniProt O95475 114-200, L167M)
T8 sequence: T1 sequence with I54M

[9] = molecular target: T9, SIX6 (Homo sapiens, UniProt O95475 114-200, L143I)
T9 sequence: T1 sequence with L30I, I54L

[10] = molecular target: T10, SIX6 (Homo sapiens, UniProt O95475 114-200, L167V)
T10 sequence: T1 sequence with I54V

[11] = molecular target: T11, SIX6 (Homo sapiens, UniProt O95475 114-200, T165I)
T11 sequence: T1 sequence with T52I, I54L

[12] = molecular target: HOXA4 (Homo sapiens, UniProt Q00056 201-287, W262R)
[13] = molecular target: HOXA4 (Homo sapiens, UniProt Q00056 201-287, R217L)
[14] = molecular target: HOXA4 (Homo sapiens, UniProt Q00056 201-287)
[15] = molecular target: HOXA4 (Homo sapiens, UniProt Q00056 201-287, W262F)
[16] = molecular target: HOXC10 (Homo sapiens, UniProt Q9NYD6 254-340, K271E)
[17] = molecular target: NKX3-2 (Homo sapiens, UniProt P78367 192-278, P234S)
[18] = molecular target: NKX3-2 (Homo sapiens, UniProt P78367 192-278)
NKX3-2 (Homo sapiens, UniProt P78367 192-278), sequence (P78367 192-278): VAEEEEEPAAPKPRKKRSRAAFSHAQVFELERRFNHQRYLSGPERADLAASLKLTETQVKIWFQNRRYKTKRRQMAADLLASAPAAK

HOXC10, sequence (Q9NYD6 254-340 K271E): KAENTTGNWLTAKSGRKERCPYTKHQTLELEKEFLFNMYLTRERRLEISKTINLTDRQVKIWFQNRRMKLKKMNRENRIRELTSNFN
HOXA4 (Homo sapiens, UniProt Q00056 201-287, W262R), sequence (Q00056 201-287 W262R): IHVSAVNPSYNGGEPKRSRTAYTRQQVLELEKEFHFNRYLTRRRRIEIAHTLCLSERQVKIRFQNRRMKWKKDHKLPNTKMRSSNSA
HOXA4 (Homo sapiens, UniProt Q00056 201-287, W262F), sequence (Q00056 201-287 W262F): as the sequence (Q00056 201-287 W262R) above, with R62F counted along it
HOXA4 (Homo sapiens, UniProt Q00056 201-287), sequence (Q00056 201-287): as the sequence (Q00056 201-287 W262R) above, with R62W counted along it
HOXA4 (Homo sapiens, UniProt Q00056 201-287, R217L), sequence (Q00056 201-287 R217L): as the sequence (Q00056 201-287 W262R) above, with R17L, R62W counted along it
NKX3-2 (Homo sapiens, UniProt P78367 192-278, P234S), sequence (P78367 192-278 P234S): as the sequence (P78367 192-278) above, with P43S counted along it

ATACCTCC
binding signal [1]: 10.3 upbm affinity estimate (log intensity, higher = more binding, comparable within an allelic series)
binding signal [2]: 9.86 upbm affinity estimate (log intensity, higher = more binding, comparable within an allelic series)
binding signal [3]: 10.4 upbm affinity estimate (log intensity, higher = more binding, comparable within an allelic series)
binding signal [4]: 9.38 upbm affinity estimate (log intensity, higher = more binding, comparable within an allelic series)
binding signal [5]: 10.5 upbm affinity estimate (log intensity, higher = more binding, comparable within an allelic series)
binding signal [6]: 10.5 upbm affinity estimate (log intensity, higher = more binding, comparable within an allelic series)
binding signal [7]: 10.4 upbm affinity estimate (log intensity, higher = more binding, comparable within an allelic series)

GGATAGTA
binding signal [1]: 10.4 upbm affinity estimate (log intensity, higher = more binding, comparable within an allelic series)
binding signal [3]: 10.3 upbm affinity estimate (log intensity, higher = more binding, comparable within an allelic series)
binding signal [4]: 9.87 upbm affinity estimate (log intensity, higher = more binding, comparable within an allelic series)
binding signal [8]: 10.3 upbm affinity estimate (log intensity, higher = more binding, comparable within an allelic series)
binding signal [9]: 10.2 upbm affinity estimate (log intensity, higher = more binding, comparable within an allelic series)
binding signal [5]: 10.4 upbm affinity estimate (log intensity, higher = more binding, comparable within an allelic series)
binding signal [6]: 10.6 upbm affinity estimate (log intensity, higher = more binding, comparable within an allelic series)
binding signal [10]: 10.3 upbm affinity estimate (log intensity, higher = more binding, comparable within an allelic series)
binding signal [7]: 10.4 upbm affinity estimate (log intensity, higher = more binding, comparable within an allelic series)
binding signal [11]: 10.3 upbm affinity estimate (log intensity, higher = more binding, comparable within an allelic series)

AGTGATCC
binding signal [1]: 11.1 upbm affinity estimate (log intensity, higher = more binding, comparable within an allelic series)
binding signal [6]: 11.2 upbm affinity estimate (log intensity, higher = more binding, comparable within an allelic series)

CCCGAGGG
binding signal [12]: 9.81 upbm affinity estimate (log intensity, higher = more binding, comparable within an allelic series)
binding signal [13]: 9.62 upbm affinity estimate (log intensity, higher = more binding, comparable within an allelic series)
binding signal [14]: 9.66 upbm affinity estimate (log intensity, higher = more binding, comparable within an allelic series)
binding signal [15]: 9.77 upbm affinity estimate (log intensity, higher = more binding, comparable within an allelic series)

CAGGAAGG
binding signal [12]: 9.86 upbm affinity estimate (log intensity, higher = more binding, comparable within an allelic series)
binding signal [13]: 9.68 upbm affinity estimate (log intensity, higher = more binding, comparable within an allelic series)
binding signal [14]: 9.59 upbm affinity estimate (log intensity, higher = more binding, comparable within an allelic series)
binding signal [15]: 9.73 upbm affinity estimate (log intensity, higher = more binding, comparable within an allelic series)

CGCGCGCG
binding signal [12]: 9.91 upbm affinity estimate (log intensity, higher = more binding, comparable within an allelic series)
binding signal [13]: 9.88 upbm affinity estimate (log intensity, higher = more binding, comparable within an allelic series)
binding signal [14]: 9.94 upbm affinity estimate (log intensity, higher = more binding, comparable within an allelic series)
binding signal [16]: 10 upbm affinity estimate (log intensity, higher = more binding, comparable within an allelic series)
binding signal [15]: 10.1 upbm affinity estimate (log intensity, higher = more binding, comparable within an allelic series)

GACCCTCC
binding signal [12]: 9.82 upbm affinity estimate (log intensity, higher = more binding, comparable within an allelic series)
binding signal [13]: 9.94 upbm affinity estimate (log intensity, higher = more binding, comparable within an allelic series)
binding signal [14]: 9.94 upbm affinity estimate (log intensity, higher = more binding, comparable within an allelic series)
binding signal [15]: 9.9 upbm affinity estimate (log intensity, higher = more binding, comparable within an allelic series)

CAGATATC
binding signal [1]: 11.1 upbm affinity estimate (log intensity, higher = more binding, comparable within an allelic series)
binding signal [6]: 11.1 upbm affinity estimate (log intensity, higher = more binding, comparable within an allelic series)
binding signal [10]: 10.8 upbm affinity estimate (log intensity, higher = more binding, comparable within an allelic series)

ATACTAAC
binding signal [1]: 10.1 upbm affinity estimate (log intensity, higher = more binding, comparable within an allelic series)
binding signal [7]: 10.1 upbm affinity estimate (log intensity, higher = more binding, comparable within an allelic series)

GGGGGAAC
binding signal [12]: 9.66 upbm affinity estimate (log intensity, higher = more binding, comparable within an allelic series)
binding signal [13]: 9.7 upbm affinity estimate (log intensity, higher = more binding, comparable within an allelic series)
binding signal [14]: 9.72 upbm affinity estimate (log intensity, higher = more binding, comparable within an allelic series)
binding signal [15]: 9.64 upbm affinity estimate (log intensity, higher = more binding, comparable within an allelic series)

AGCCCGAG
binding signal [12]: 9.9 upbm affinity estimate (log intensity, higher = more binding, comparable within an allelic series)
binding signal [13]: 9.88 upbm affinity estimate (log intensity, higher = more binding, comparable within an allelic series)
binding signal [14]: 9.65 upbm affinity estimate (log intensity, higher = more binding, comparable within an allelic series)
binding signal [15]: 9.85 upbm affinity estimate (log intensity, higher = more binding, comparable within an allelic series)

AGATGATA
binding signal [1]: 11.1 upbm affinity estimate (log intensity, higher = more binding, comparable within an allelic series)
binding signal [10]: 10.9 upbm affinity estimate (log intensity, higher = more binding, comparable within an allelic series)
binding signal [11]: 10.9 upbm affinity estimate (log intensity, higher = more binding, comparable within an allelic series)

GCCAAGCC
binding signal [12]: 9.84 upbm affinity estimate (log intensity, higher = more binding, comparable within an allelic series)
binding signal [13]: 9.8 upbm affinity estimate (log intensity, higher = more binding, comparable within an allelic series)
binding signal [14]: 9.92 upbm affinity estimate (log intensity, higher = more binding, comparable within an allelic series)
binding signal [16]: 10 upbm affinity estimate (log intensity, higher = more binding, comparable within an allelic series)
binding signal [15]: 9.89 upbm affinity estimate (log intensity, higher = more binding, comparable within an allelic series)

GAGGTTGC
binding signal [12]: 9.8 upbm affinity estimate (log intensity, higher = more binding, comparable within an allelic series)
binding signal [13]: 9.7 upbm affinity estimate (log intensity, higher = more binding, comparable within an allelic series)
binding signal [14]: 9.69 upbm affinity estimate (log intensity, higher = more binding, comparable within an allelic series)
binding signal [16]: 9.96 upbm affinity estimate (log intensity, higher = more binding, comparable within an allelic series)
binding signal [15]: 9.89 upbm affinity estimate (log intensity, higher = more binding, comparable within an allelic series)

CAGCCTCC
binding signal [12]: 9.65 upbm affinity estimate (log intensity, higher = more binding, comparable within an allelic series)
binding signal [13]: 9.73 upbm affinity estimate (log intensity, higher = more binding, comparable within an allelic series)
binding signal [14]: 9.62 upbm affinity estimate (log intensity, higher = more binding, comparable within an allelic series)
binding signal [17]: 10.7 upbm affinity estimate (log intensity, higher = more binding, comparable within an allelic series)
binding signal [15]: 9.71 upbm affinity estimate (log intensity, higher = more binding, comparable within an allelic series)
binding signal [18]: 10.7 upbm affinity estimate (log intensity, higher = more binding, comparable within an allelic series)

GCCGGCCC
binding signal [12]: 9.58 upbm affinity estimate (log intensity, higher = more binding, comparable within an allelic series)
binding signal [13]: 9.63 upbm affinity estimate (log intensity, higher = more binding, comparable within an allelic series)
binding signal [14]: 9.78 upbm affinity estimate (log intensity, higher = more binding, comparable within an allelic series)
binding signal [15]: 9.8 upbm affinity estimate (log intensity, higher = more binding, comparable within an allelic series)

CCCCCTTC
binding signal [12]: 9.36 upbm affinity estimate (log intensity, higher = more binding, comparable within an allelic series)
binding signal [13]: 9.27 upbm affinity estimate (log intensity, higher = more binding, comparable within an allelic series)
binding signal [14]: 9.19 upbm affinity estimate (log intensity, higher = more binding, comparable within an allelic series)
binding signal [16]: 9.78 upbm affinity estimate (log intensity, higher = more binding, comparable within an allelic series)
binding signal [15]: 9.31 upbm affinity estimate (log intensity, higher = more binding, comparable within an allelic series)
